Source: the supplement of paper PMC8728848
The entries come from a sample that favours the strongest signals as a whole.

Legend:
Experiment in all cases: glycan array binding signal (z-score within array); higher = stronger binding
Settings in all cases: glycan notation: IUPAC condensed, linker removed
[1] = molecular target: Gal4S6S(b1-4)GlcNAc
In short: (§1)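 Glycan array data were curated from 3228 arrays in the Consortium for Functional Glycomics database and kept only where the protein sequence was available. Glycan names were converted to IUPAC-condensed notation, and columns mapping to the same glycan were averaged. The binding signal is a within-array Z-score, averaged across arrays of the same protein sequence at different concentrations or buffers and across linkers. Negative Z-scores can be read as non-binding.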

[2] = molecular target: Gal6S(b1-3)GlcNAc
In short: as §1

[3] = molecular target: Gal6S(b1-3)GlcNAc6S
In short: as §1

[4] = molecular target: Gal6S(b1-4)Glc
In short: as §1

[5] = molecular target: Gal6S(b1-4)Glc6S
In short: as §1

[6] = molecular target: Gal6S(b1-4)GlcNAc6S
In short: as §1

[7] = molecular target: Glc(a1-4)Glc
In short: as §1

[8] = molecular target: GlcNAc(a1-4)Gal(b1-4)GalNAc
In short: as §1

[9] = molecular target: GlcNAc(a1-4)Gal(b1-4)GlcNAc(b1-3)Gal(b1-4)GlcNAc(b1-3)Gal(b1-4)GlcNAc
In short: as §1

[10] = molecular target: GlcNAc(a1-4)Gal(b1-4)GlcNAc(b1-3)Gal(b1-4)[Fuc(a1-3)]GlcNAc(b1-3)Gal(b1-4)[Fuc(a1-3)]GlcNAc
In short: as §1

[11] = molecular target: GlcNAc(b1-2)[GlcNAc(b1-4)]Man(a1-3)[GlcNAc(b1-2)Man(a1-6)]Man(b1-4)GlcNAc(b1-4)GlcNAc
In short: as §1

[12] = molecular target: GlcNAc(b1-3)Gal(b1-4)GlcNAc(b1-2)Man(a1-3)[GlcNAc(b1-3)Gal(b1-4)GlcNAc(b1-2)Man(a1-6)]Man(b1-4)GlcNAc(b1-4)[Fuc(a1-6)]GlcNAc
In short: as §1

[13] = molecular target: GlcNAc(b1-3)Gal(b1-4)GlcNAc(b1-3)Gal(b1-4)GlcNAc(b1-2)Man(a1-3)[GlcNAc(b1-3)Gal(b1-4)GlcNAc(b1-3)Gal(b1-4)GlcNAc(b1-2)Man(a1-6)]Man(b1-4)GlcNAc(b1-4)[Fuc(a1-6)]GlcNAc
In short: as §1

[14] = molecular target: GlcNAc(b1-3)Gal(b1-4)GlcNAc(b1-3)Gal(b1-4)GlcNAc(b1-3)Gal(b1-4)GlcNAc(b1-2)[GlcNAc(b1-3)Gal(b1-4)GlcNAc(b1-3)Gal(b1-4)GlcNAc(b1-3)Gal(b1-4)GlcNAc(b1-6)]Man(a1-6)[GlcNAc(b1-3)Gal(b1-4)GlcNAc(b1-3)Gal(b1-4)GlcNAc(b1-3)Gal(b1-4)GlcNAc(b1-2)Man(a1-3)]Man(b1-4)GlcNAc(b1-4)[Fuc(a1-6)]GlcNAc
In short: as §1

[15] = molecular target: GlcNAc(b1-3)Gal(b1-4)GlcNAc(b1-3)Gal(b1-4)GlcNAc(b1-3)Gal(b1-4)GlcNAc(b1-3)Gal(b1-4)GlcNAc(b1-2)Man(a1-3)[GlcNAc(b1-3)Gal(b1-4)GlcNAc(b1-3)Gal(b1-4)GlcNAc(b1-3)Gal(b1-4)GlcNAc(b1-3)Gal(b1-4)GlcNAc(b1-2)Man(a1-6)]Man(b1-4)GlcNAc(b1-4)[Fuc(a1-6)]GlcNAc
In short: as §1

[16] = molecular target: GlcNAc(b1-3)Gal(b1-4)GlcNAc(b1-6)[Gal(b1-3)]GalNAc
In short: as §1

[17] = molecular target: GlcNAc(b1-3)Man
In short: as §1

[18] = molecular target: GlcNAc(b1-6)GalNAc
In short: as §1

[19] = molecular target: Man(a1-2)Man(a1-2)Man(a1-6)[Man(a1-3)]Man
In short: as §1

[20] = molecular target: Man(a1-2)Man(a1-3)[Man(a1-2)Man(a1-6)]Man
In short: as §1

[21] = molecular target: Man(a1-2)Man(a1-3)[Man(a1-6)]Man(a1-6)[Man(a1-2)Man(a1-3)]Man(b1-4)GlcNAc(b1-4)GlcNAc
In short: as §1

[22] = molecular target: Man(a1-6)Man
In short: as §1

[23] = molecular target: MurNAc(b1-4)GlcNAc
In short: as §1

[24] = molecular target: Neu5Ac(a2-3)Gal(b1-3)[Fuc(a1-4)]GlcNAc(b1-3)Gal(b1-4)[Fuc(a1-3)]GlcNAc
In short: as §1

[25] = molecular target: Neu5Ac(a2-3)Gal(b1-4)GlcNAc(b1-3)Gal(b1-3)GlcNAc
In short: as §1

[26] = molecular target: Neu5Ac(a2-3)Gal(b1-4)GlcNAc(b1-6)GalNAc
In short: as §1

[27] = molecular target: Neu5Ac(a2-3)Gal(b1-4)GlcNAc(b1-6)[Gal(b1-3)]GalNAc
In short: as §1

[28] = molecular target: Neu5Ac(a2-3)[GalNAc(b1-4)]Gal(b1-4)GlcNAc
In short: as §1

[29] = molecular target: Neu5Ac(a2-3)[GalNAc(b1-4)]Gal(b1-4)GlcNAc(b1-3)GalNAc
In short: as §1

[30] = molecular target: Neu5Ac(a2-6)Gal(b1-4)GlcNAc(b1-2)Man(a1-3)[Neu5Ac(a2-6)Gal(b1-4)GlcNAc(b1-2)Man(a1-6)]Man(b1-4)GlcNAc(b1-4)GlcNAc
In short: as §1

[31] = molecular target: Neu5Ac(a2-6)Gal(b1-4)GlcNAc(b1-3)GalNAc
In short: as §1

[32] = molecular target: Neu5Ac(a2-6)Gal(b1-4)GlcNAc(b1-6)[Gal(b1-3)]GalNAc
In short: as §1

[33] = molecular target: Neu5Ac9Ac(a2-3)Gal(b1-4)GlcNAc
In short: as §1

[34] = molecular target: Neu5Gc(a2-3)Gal(b1-3)[Fuc(a1-4)]GlcNAc
In short: as §1

[35] = molecular target: Neu5Gc(a2-3)Gal(b1-4)GlcNAc(b1-3)Gal(b1-4)GlcNAc(b1-2)Man(a1-3)[Neu5Gc(a2-3)Gal(b1-4)GlcNAc(b1-3)Gal(b1-4)GlcNAc(b1-2)Man(a1-6)]Man(b1-4)GlcNAc(b1-4)GlcNAc
In short: as §1

[36] = molecular target: Neu5Gc(b2-6)Gal(b1-4)GlcNAc
In short: as §1

B1: SP16664B-bot-474-25-474 (Bacteroides ovatus) (protein)
chain: CEEDIEIGNKIDESSYLASTQLSGLLLDENTNKNSSVIELRNNEYSTNVVFRLSKLPQKGVDVQIAVEESYAAIYNTIHETDFEVFPAANVKIANNGTFVLAPDDKVTPSVKVTLTAFDGMEEDKTYIVPLTVTSSTEGVTFTETSKHMVLLVQDYRNKPNTNKGEDAVQTVLYFEVNDTNPLNALEFLTESGKYFFDHIVLFAANINWDPEKQRVYLANNENVQFLLDNNDKYLQPLRKAGMKIIISILGNHDEAGVAQLSDMGAREFARELAAYCRAYNLDGVAFDDEYSNSPDLSNPWLASPSAYAGSRLMYECKAVMPEKIVSLYNLGNMYSSSLQVIDGIEPGQYCDYAVADYGGAAGPGTGMTLKQCAGMSIELRRGSGNSSESTARSRKEAGYGYYMFFALDPSLYGSQVYRCQSVCKGLYDETLVYPSYYYKKNSTEREAIN
- glycan array binding signal (z-score) [1]: -0.008
- glycan array binding signal (z-score) [2]: 0.118
- glycan array binding signal (z-score) [3]: 0.522
- glycan array binding signal (z-score) [4]: -0.453
- glycan array binding signal (z-score) [5]: 0.797
- glycan array binding signal (z-score) [6]: -0.289
- glycan array binding signal (z-score) [7]: -0.119
- glycan array binding signal (z-score) [8]: 0.293
- glycan array binding signal (z-score) [9]: -0.159
- glycan array binding signal (z-score) [10]: 4.58
- glycan array binding signal (z-score) [11]: 0.16
- glycan array binding signal (z-score) [12]: 0.352
- glycan array binding signal (z-score) [13]: 11.2
- glycan array binding signal (z-score) [14]: 0.018
- glycan array binding signal (z-score) [15]: 0.334
- glycan array binding signal (z-score) [16]: 1.57
- glycan array binding signal (z-score) [17]: 0.501
- glycan array binding signal (z-score) [18]: -0.234
- glycan array binding signal (z-score) [19]: -0.417
- glycan array binding signal (z-score) [20]: -0.568
- glycan array binding signal (z-score) [21]: -0.368
- glycan array binding signal (z-score) [22]: 0.198
- glycan array binding signal (z-score) [23]: -0.181
- glycan array binding signal (z-score) [24]: 0.654
- glycan array binding signal (z-score) [25]: -0.055
- glycan array binding signal (z-score) [26]: -0.362
- glycan array binding signal (z-score) [27]: -0.456
- glycan array binding signal (z-score) [28]: -0.21
- glycan array binding signal (z-score) [29]: 0.051
- glycan array binding signal (z-score) [30]: -0.081
- glycan array binding signal (z-score) [31]: -0.034
- glycan array binding signal (z-score) [32]: -0.15
- glycan array binding signal (z-score) [33]: -0.181
- glycan array binding signal (z-score) [34]: -0.071
- glycan array binding signal (z-score) [35]: -0.304
- glycan array binding signal (z-score) [36]: 0.041
